# Test results: PubChem BioAssay (EPA / NIEHS)
# Records with an inconclusive call do not appear. Active and inactive are the calls of the source. Rule for the calls: active = hit-call score of the fitted dose curve at least 0.9, where 1 is the maximum; inconclusive = response in the unintended direction; inactive = score below 0.9.
# Read-out: ABC Transporter (ABCB1), ABCB1 (gene 5243)
# Experiment: CLD_ABCB1_48hr: CellzDirect (CLD) Gene Expression Assay for ABC Transporter (ABCB1) at 48 hours (AID 2283695)
# Description: CLD_48hr is a cell-based, multiplexed-readout assay that uses hepatocyte, a human liver primary cell, with measurements taken at 48 hours after chemical dosing in a 96-well plate.CLD_ABCB1_48hr is one of 16 assay component(s) measured or calculated from the CLD_48hr assay. It is designed to make measurements of mRNA induction, a form of inducible reporter, as detected with chemiluminescence signals by Quantitative Nuclease Protection Assay (qNPA) technology.Data from the assay component CLD_ABCB1_48hr was analyzed at the endpoint, CLD_ABCB1_48hr, in the positive analysis fitting direction relative to DMSO as the negative control and baseline of activity. Using a type of inducible reporter, gain-of-signal activity can be used to understand changes in the reporter gene as they relate to the gene ABCB1. Furthermore, this assay endpoint can be referred to as a primary readout. To generalize the intended target to other relatable targets, this assay endpoint is annotated to the transporter intended target family, where subfamily is ABC transporter.
# Human hepatocyte cultures were treated daily for two consecutive days with fresh dosing solutions containing appropriate concentrations of the 320 ToxCast chemicals (chemical identities were blinded to CellzDirect and other ToxCast collaborators), vehicle control (0.2% DMSO), and positive control inducers as summarized in Table 1. Due to the large number of treatment groups and chemicals examined, the ToxCast chemicals were divided into two groups (spanning two independent cultures of hepatocytes from separate donor preparations (Hu778: ToxCast plates 1 and 2; Hu776: ToxCast plates 3 and 4). Each preparation of human hepatocyte cultures was treated with respective vehicle control, medium only control, set of six positive controls/reference chemicals for the five hepatic receptor pathways, and a subset of eight of the ToxCast chemicals (indoxacarb, pyrithiobac-sodium, norflurazon, cyhalofop-butyl, methomyl, thiram, acetochlor, and propiconazole). These replicate data, coupled with internal replicates designed within the blinded ToxCast chemical library, provided additional data to evaluate interindividual differences between hepatocyte preparations and their potential impact on chemical profiles.Cell morphology and integrity were evaluated using phase-contrast microscopy as an indicator of hepatocyte cell health (Tyson & Green, 1987). Cultures for each treatment group (i.e., media, vehicle [0.2% DMSO], positive control inducers [multiple concentrations], and the ToxCast chemicals [multiple concentrations]) were observed and cell morphology was assessed relative to vehicle control cultures at each harvest time point (0, 6, 24, or 48 h). […] Images were evaluated at the conclusion of the study to assess changes in cell integrity and account for the effects of chemical exposure on uncharacteristic changes in concentration-dependent gene expression profiles. The results from these determinations of apparent cytotoxicity were annotated (yes/no) alongside the corresponding qNPA data for reference.At the conclusion of each treatment period, hepatocyte cultures (96-well) were washed with 1 volume of HBSS, lysed by addition of 25 ul ArrayPlate lysis buffer (HTG, Tucson, AZ), and 70 ul/well of Denaturation Oil, denatured by incubation at 95C for 10 min, and frozen at approximately -70C until analysis by nuclease protection assay (qNPA) (Roberts et al., 2007). For qNPA analysis, cell lysates were thawed at 50C for approximately 30 min, qNPA probes were added, and samples were incubated at 95C for 10 min to begin the detection process by denaturing the target RNA, dissociating the duplexes and secondary structure hybridization. At the conclusion of the hybridization period, S1 nuclease reagent was added to each sample to digest all nonprotected nucleotides at 50C for 60-90 min. […]
row,SMILES,outcome
1,COc1ccc(-c2ccccc2)cc1NNC(=O)OC(C)C,inactive
2,Clc1cccc(C(Cl)(Cl)Cl)n1,inactive
3,CNC(=O)N(C)c1nnc(C(C)(C)C)s1,inactive
4,CCN(CC)C(=O)C(C)Oc1cccc2ccccc12 (stereo not given),inactive
5,CCOc1cc(C(C)(C)C)ccc1C1COC(c2c(F)cccc2F)=N1 (stereo not given),inactive
6,Cc1ccc(N=CN(C)C=Nc2ccc(C)cc2C)c(C)c1,inactive
7,CC(C)N1C(=O)c2ccccc2NS1(=O)=O,inactive
8,O=C(Nc1ccccc1-c1ccc(Cl)cc1)c1cccnc1Cl,inactive
9,COC(=O)NS(=O)(=O)c1ccc(N)cc1,inactive
10,COc1cc(OC)nc(NC(=O)NS(=O)(=O)c2ncccc2OCC(F)(F)F)n1,inactive
11,Nc1c(Cl)c(F)nc(OCC(=O)O)c1Cl,inactive
12,C=CCOC(=O)C(C)(C)OC(=O)c1cc(-n2c(=O)cc(C(F)(F)F)n(C)c2=O)ccc1Cl,inactive
13,CS(=O)(=O)c1ccc(C(=O)C2C(=O)CCCC2=O)c([N+](=O)[O-])c1,inactive
14,CCCCC(C#N)(Cn1cncn1)c1ccc(Cl)cc1 (stereo not given),inactive
15,COC(=O)NC(=S)Nc1ccccc1NC(=S)NC(=O)OC,inactive
16,COCC(C)N(C(=O)CCl)c1c(C)csc1C (stereo not given),inactive
17,CC1(C)CON(Cc2ccccc2Cl)C1=O,inactive
18,CC(C)N1C(=O)N(c2ccccc2)CSC1=NC(C)(C)C,inactive
19,CC(C)Nc1nc(Cl)nc(NC(C)C)n1,inactive
20,CCSC(=O)N1CCCCCC1,inactive

row,SMILES,outcome
1,COP(=O)(OC)O/C(C)=C/C(=O)N(C)C,inactive
2,CCCC(=NOCC)C1=C(O)CC(CC(C)SCC)CC1=O (stereo not given),inactive
3,Cc1nc(N(C)C)nc(OC(=O)N(C)C)c1C,inactive
4,COCC(=O)N(c1c(C)cccc1C)C(C)C(=O)OC (stereo not given),inactive
5,CC(C)C1(C)N=C(c2ncccc2C(=O)O)NC1=O (stereo not given),inactive
6,C=C(C)CN(CC)c1c([N+](=O)[O-])cc(C(F)(F)F)cc1[N+](=O)[O-],inactive
7,CS(=O)(=O)c1cc(C(F)(F)F)ccc1C(=O)c1cnoc1C1CC1,inactive
8,CC1(C)CCC(=Cc2ccc(Cl)cc2)C1(O)Cn1cncn1 (stereo not given),inactive
9,CC1(C)C(C=C(Cl)Cl)C1C(=O)OC(C#N)c1cccc(Oc2ccccc2)c1 (stereo not given),inactive
10,CCCN(CC)CC1COC2(CCC(C(C)(C)C)CC2)O1 (stereo not given),inactive
11,Clc1nc(Cl)nc(Nc2ccccc2Cl)n1,inactive
12,COCc1cnc(C2=NC(C)(C(C)C)C(=O)N2)c(C(=O)O)c1 (stereo not given),inactive
13,Cc1c(COC(=O)[C@@H]2[C@H](/C=C(\Cl)C(F)(F)F)C2(C)C)cccc1-c1ccccc1,inactive
14,CCOP(=S)(OCC)Oc1nc(Cl)n(C(C)C)n1,inactive
15,N#CN=C1SCCN1Cc1ccc(Cl)nc1,inactive
16,CSC(=O)c1c(C(F)F)nc(C(F)(F)F)c(C(=O)SC)c1CC(C)C,inactive
17,CC(C)(C)C(=O)C(Oc1ccc(Cl)cc1)n1cncn1 (stereo not given),inactive
18,CCCCOCN(C(=O)CCl)c1c(CC)cccc1CC,inactive
19,COP(=S)(OC)SCn1nnc2ccccc2c1=O,inactive
20,COC(=O)c1c(C(F)F)nc(C(F)(F)F)c(C2=NCCS2)c1CC(C)C,inactive
